# Source: PMC6212790, “How bacterial xenogeneic silencer rok distinguishes foreign from self DNA in its resident genome”
# Whole data set: some 33,000 sequences, median “e-score” near -0.038, cut for the highest 2% near 0.33. The list comes from a sample in which the highest values are over-represented; it also holds similar and randomly drawn sequences.
# Target: T1, GST-Rok-C97-191 (Bacillus subtilis subsp. subtilis str. …, UniProt O34857 97-191)
# T1 sequence: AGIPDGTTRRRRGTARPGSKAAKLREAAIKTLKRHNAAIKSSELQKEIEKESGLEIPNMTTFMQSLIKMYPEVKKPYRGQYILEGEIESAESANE
# Assay: protein binding microarray; Rok is a gene silencer of Bacillus subtilis; high values mean tight binding
# Conditions: protein: recombinant; tags: GST (pTH5325, pDEST15-Magic modified); dsDNA, one strand shown
# Outline: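 Each has a 25-mer constant primer and a 35-mer variable part from a de Bruijn sequence of order 10, covering every non-palindromic 8-mer at least 32 times (palindromic 16). Preference for each 8-mer is given as a rank-based, unitless enrichment score (E-score). Its range runs from 0.5 (most favored) to −0.5 (most disfavored).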
row,Sequence,binding signal
1,AAATAGTG,0.215 E-score
2,CAATTGTA,0.251 E-score
3,CATACAAA,0.219 E-score
4,ACGTTCAC,0.0772 E-score
5,CTAATGTA,0.185 E-score
6,ATCTACGG,0.0258 E-score
7,GACCGGGA,-0.0628 E-score
8,CTTCTATC,0.241 E-score
9,AACTATAA,0.309 E-score
10,ATAATTGC,0.26 E-score
11,ACCTGTGC,-0.159 E-score
12,AGTACTTG,0.296 E-score
13,AGTAGTGC,0.12 E-score
14,AGATATAA,0.282 E-score
15,ATGTAGTA,0.407 E-score
16,GTATACTA,0.338 E-score
17,GAGGTATA,0.243 E-score
18,AGGTTCAG,0.0249 E-score
19,GAAAGAAC,0.0785 E-score
20,CATTAGTA,0.26 E-score
21,GACTTGGC,-0.0709 E-score
22,AGTACTCA,-0.0984 E-score
23,AACTAAAT,0.379 E-score
24,ACTGACGG,-0.0188 E-score
25,ACGGGGAA,0.0307 E-score

row,Sequence,binding signal
1,TTCAACAA,0.0826 E-score
2,AAGTATTA,0.349 E-score
3,TGGCGAAA,0.0439 E-score
4,CTTGACGA,-0.14 E-score
5,AGCAATTC,0.115 E-score
6,TCGTAGAA,0.236 E-score
7,CCCGCTAC,-0.0971 E-score
8,GTACCTAA,0.155 E-score
9,GCTATTAC,0.285 E-score
10,AAGTAAGT,0.263 E-score
11,ACATTCCC,-0.0621 E-score
12,CATGGAAC,-0.0493 E-score
13,AAGGATGA,-0.0751 E-score
14,CGAACTAA,0.135 E-score
15,ACTACTGA,0.269 E-score
16,ATAGTATA,0.334 E-score
17,GAAATGTA,0.329 E-score
18,ACTACCAC,0.383 E-score
19,CTGCTCCA,-0.00585 E-score
20,AAGTACTC,0.146 E-score
21,GTCGAGGA,-0.0836 E-score
22,CTTCTACA,0.273 E-score
23,TAACTACA,0.423 E-score
24,GTAGTACA,0.272 E-score
25,ATACCTAC,0.333 E-score

row,Sequence,binding signal
1,CACTGCTA,0.0112 E-score
2,AGCCATAA,0.127 E-score
3,TCAATTAA,0.161 E-score
4,CAGCATGA,-0.0331 E-score
5,ACTCCTTA,0.00627 E-score
6,AAGCACAA,0.035 E-score
7,AGAATTTC,0.255 E-score
8,AGAGATAC,0.166 E-score
9,ACTAGTAG,0.404 E-score
10,GATTTATA,0.304 E-score
11,CCTCGCTC,-0.125 E-score
12,AAAATACA,0.32 E-score
13,ATTACTCG,0.198 E-score
14,AACTAAGA,0.223 E-score
15,CTTATTTC,0.221 E-score
16,CTAGTAGA,0.382 E-score
17,CTAGTACA,0.265 E-score
18,CATGTACC,0.227 E-score
19,TAACCGTA,0.169 E-score
20,TAGACGAA,-0.0468 E-score
21,GTACGCCA,-0.0805 E-score
22,ACGTCCTG,-0.0421 E-score
23,GTAGTAAA,0.338 E-score
24,AGATTCTA,0.356 E-score
25,CAGGGCTA,-0.0484 E-score

row,Sequence,binding signal
1,CCCAGCAG,-0.112 E-score
2,CTATATAA,0.359 E-score
3,CGCCACCG,-0.0411 E-score
4,ATATCTTC,0.344 E-score
5,GTTAGAAC,0.125 E-score
6,ACATTTGC,0.205 E-score
7,TATATAGA,0.397 E-score
8,CATTTCTA,0.306 E-score
9,AAAATATG,0.271 E-score
10,AGGTAGAG,0.118 E-score
11,CCCTAGCG,-0.135 E-score
12,TACGTTCA,0.085 E-score
13,GAATTCTC,0.0595 E-score
14,ACTAATTG,0.189 E-score
15,GACTAGTC,0.0585 E-score
16,CAATTTTA,0.234 E-score
17,AATTTCAG,0.153 E-score
18,AATATGTC,0.135 E-score
19,AGTTAAAT,0.335 E-score
20,CATTTACA,0.277 E-score
21,AGTAGTTA,0.424 E-score
22,CAGTGGGA,-0.131 E-score
23,TTCTTCAA,-0.0566 E-score
24,CTATTATC,0.211 E-score
25,AAATAGCT,0.336 E-score

row,Sequence,binding signal
1,GTAAATAC,0.336 E-score
2,CAGTAGTC,-0.151 E-score
3,ACAAATAA,0.246 E-score
4,ATTTTACC,0.322 E-score
5,GACTAGTA,0.368 E-score
6,TCATAGGA,0.154 E-score
7,TAAAAAAA,0.328 E-score
8,CATCATTC,0.0109 E-score
9,CAAAATAA,0.0411 E-score
10,AGAAACTC,0.0994 E-score
11,AACTCATA,0.0551 E-score
12,TACATCTA,0.369 E-score
13,CTATCTTC,0.105 E-score
14,ATTAGTAG,0.319 E-score
15,CACTTGTA,0.238 E-score
16,AGAAGAAA,0.00841 E-score
17,CTTATTCC,0.00112 E-score
18,ACACACCC,-0.0492 E-score
19,ACAGATAC,0.252 E-score
20,GTAATAGA,0.284 E-score
21,ACCTACTC,0.0493 E-score
22,ATCTCTAC,0.118 E-score
23,ACGTGGGG,-0.173 E-score
24,AGCTACTA,0.378 E-score
25,AGTAGTTC,0.398 E-score

row,Sequence,binding signal
1,CTTATTAC,0.332 E-score
2,GCGGCCAA,-0.114 E-score
3,ATAATTAA,0.298 E-score
4,CGGTAGAA,0.411 E-score
5,AGCCGTTA,0.0336 E-score
6,TATGTACA,0.345 E-score
7,AATCTACC,0.447 E-score
8,ACGCATTA,0.134 E-score
9,GACCTAGC,-0.0362 E-score
10,AATCTAGG,0.171 E-score
11,GATTACAA,0.134 E-score
12,CTAATTAA,0.275 E-score
13,CGTGTAGC,-0.0895 E-score
14,ATATAATA,0.446 E-score
15,CTAGCTAG,0.294 E-score
16,GAATTTAA,0.124 E-score
17,ATAGTTGC,0.306 E-score
18,GTAATTAA,0.213 E-score
19,AAAAATGT,0.129 E-score
20,CTGGCCCC,-0.197 E-score
21,ATTACCTA,0.337 E-score
22,AATGTAAT,0.398 E-score
23,CATAATAA,0.281 E-score
24,ACGGTCCT,-0.132 E-score
25,TACTACGA,0.291 E-score

row,Sequence,binding signal
1,CAAGTACA,0.151 E-score
2,CTACCACA,0.343 E-score
3,GGTAGAAA,0.465 E-score
4,ACTCCAAA,-0.0283 E-score
5,CGGAGACG,-0.133 E-score
6,AATTTTTA,0.167 E-score
7,CTATCGTA,0.357 E-score
8,CCTTCAAC,-0.0251 E-score
9,CGGTCGTA,0.261 E-score
10,GGTAACGA,0.0496 E-score
11,AGAATTTG,0.161 E-score
12,TATATATA,0.454 E-score
13,CACTACGA,0.123 E-score
14,AGGTAGTC,0.0784 E-score
15,ACTACCAG,0.213 E-score
16,GGAGTAGA,0.102 E-score
17,AACGCCAG,-0.0768 E-score
18,ATGATCCA,0.0416 E-score
19,CATGTAGA,0.327 E-score
20,GATATTTA,0.328 E-score
21,AATGCCCT,0.0279 E-score
22,CGAAATTA,0.31 E-score
23,CTGAAGCA,-0.0795 E-score
24,AAAGTAGC,0.261 E-score
25,CTATATGC,0.209 E-score
